High-throughput results (PubChem)
NS1 inh – blocks influenza NS1 protein function; hit rate 0.4% among 270,000; Potency, µM (series often up to 46.1 µM), inactives show top-dose activity, positive = more growth; calls by dose curve; also: actives are rising curves; nearly all actives have a fitted effect of over 50% in size
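S. cerevisiae expressing influenza A NS1, grown in glucose, washed, then diluted 1:100 into pH 6.0 -URA galactose medium with 23 nl compound. Growth recovery read as OD600; NS1-free strain serves as control.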
SARS PLpro yeast – blocks SARS-CoV papain-like protease in a yeast assay; S. cerevisiae expressing SARS-CoV PLpro, growth rescue; Potency, µM (titrated, usually from 32.9 µM), for the others: top-dose activity, positive = growth rescue, hits mostly activators; hit rate 0.19% among 330,000; AID 485353; calls by dose curve; also: 0% is about no effect; nearly all actives have a fitted effect of over 55% in size
FBPA Giardia inh – Giardia lamblia aldolase inhibition; Potency, µM (doses to about 59.6 µM), inactives show at the highest dose activity, negative = inhibition, usual class: inhibitors; hit rate 0.71% among 290,000; A8B2U2; purified Giardia FBPA; also: % is scaled to controls: 0 for no effect and ±100 for the full control effect; nearly all actives have a fitted effect of over 55% in size
Target sequence (A8B2U2 whole entry, looked up): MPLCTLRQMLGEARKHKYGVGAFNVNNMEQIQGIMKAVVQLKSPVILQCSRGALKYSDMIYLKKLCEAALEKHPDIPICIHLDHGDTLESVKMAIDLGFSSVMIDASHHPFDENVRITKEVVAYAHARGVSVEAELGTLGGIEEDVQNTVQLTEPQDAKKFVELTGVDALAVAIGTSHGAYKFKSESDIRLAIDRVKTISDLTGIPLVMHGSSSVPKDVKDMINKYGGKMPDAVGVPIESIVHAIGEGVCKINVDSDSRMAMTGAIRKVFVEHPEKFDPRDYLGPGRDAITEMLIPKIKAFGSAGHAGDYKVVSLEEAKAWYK
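40 nM FBPA preincubated 10 min at RT with compound (up to 57.5 uM final), then substrate plus GAPDH/TPI/NAD/arsenate coupling and diaphorase/resazurin added. Fluorescence read after 20 min at RT, 525/598 nm.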
AmpC no deterg – inhibitors of E. coli AmpC beta-lactamase without detergent; P00811; AmpC nitrocefin hydrolysis, absorbance 480 nm, 0.0001% Triton; Potency, µM (series often up to 57.1 µM), for inactives: at the highest dose activity change, negative = inhibition, most hits filed as inhibitors; hit rate 0.52% among 330,000;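 also: plate controls were no compound for no effect and no enzyme for full effect; nearly all actives have a fitted effect of over 20% in size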
Target sequence (P00811 whole entry, looked up): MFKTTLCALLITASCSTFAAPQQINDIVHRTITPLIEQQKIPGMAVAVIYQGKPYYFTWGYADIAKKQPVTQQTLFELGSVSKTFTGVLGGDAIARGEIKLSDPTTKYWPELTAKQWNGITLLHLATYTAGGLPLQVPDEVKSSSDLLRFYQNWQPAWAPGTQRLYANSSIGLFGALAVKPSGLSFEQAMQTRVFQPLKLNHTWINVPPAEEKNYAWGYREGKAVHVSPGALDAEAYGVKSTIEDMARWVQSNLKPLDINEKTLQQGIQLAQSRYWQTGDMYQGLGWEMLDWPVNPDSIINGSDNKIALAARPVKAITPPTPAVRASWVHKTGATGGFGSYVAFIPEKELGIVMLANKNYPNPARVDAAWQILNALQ
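20 mM phosphate pH 7.0 + 0.01% (detergent screen) or 0.0001% Triton X-100; 5.3 nM AmpC reagent; cpd preinc 15 min RT; nitrocefin (800 uM stock) to start; A480 q20 s × 4 min; Activity was normalised to no-enzyme and no-compound control wells.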
AmpC detergent – AmpC beta-lactamase inhibition with detergent present; P00811; AmpC hydrolysis of nitrocefin, absorbance 480 nm, 0.01% Triton; Potency, µM (top dose mostly 114 µM), inactives show at the highest dose activity change, negative = inhibition, hits mostly inhibitors; hit rate 0.041% among 370,000;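 also: 0% = no-compound wells and -100% = no-enzyme wells; nearly all actives have a fitted effect of over 25% in size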
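AmpC (5.3 nM in the dispensed reagent) in 20 mM phosphate pH 7.0 with 0.01% (detergent screen) or 0.0001% Triton X-100 was preincubated with compounds for 15 min at room temperature. Nitrocefin was then added from an 800 uM solution, and hydrolysis was followed at 480 nm.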
Active calls of the source: *; ? = inconclusive; nt = no result shown; ! = a repeat was not active; [ ] = dose if it differs, or a comment. Shown are actives, neighbours in structure and some others; about 1.4% of the full set was active somewhere. Unless noted, calls follow the shape of the dose curve; as a rule, active = well fitted curve in the direction sought with a large enough effect; inconclusive = small, poorly fitted or top-dose-only effect, or another doubt; inactive = no such curve, though single readings can be large; an effect the other way counts as inactive or inconclusive. Potency is read from the fitted curve at half-maximal effect.

SMILES	NS1 inh	SARS PLpro yeast	FBPA Giardia inh	AmpC no deterg	AmpC detergent
O=c1[nH]c2ccccc2c(O)c1O	1%	0%	4µM*	-16%	?
CC(=O)c1cccc(NC(=S)NC(=O)c2ccccc2)c1	6%	7%	?	-25%	-10%
Cc1ccc(-c2nnc3c4ccccc4c(C)nn23)cc1NC(=O)c1ccco1	1%	nt	nt	nt	nt
Cc1nc(NC(=O)CN2CCOCC2)sc1C(=O)N(C)C	-10%	2%	?	-5%	-1%
Oc1ccc(N=Cc2ccc(OCc3ccccc3)cc2)cc1	-6%	-2%	20µM*	-26%	2%
COc1ccc(S(=O)(=O)Nc2ccc3c(c2)OCO3)cc1	-8%	6%	-5%	-29%	0%
CN(C)S(=O)(=O)c1cccc(NC(=S)NNC(=O)c2cc3ccccc3cc2O)c1	nt	4.5µM*	nt	25µM*	-1%
CCN(CC)S(=O)(=O)c1ccc(N2CCOCC2)c(NC(=O)c2ccco2)c1	nt	-1%	nt	24%	nt
C(=N\Nc1ccccn1)/c1c[nH]c2ccccc12	3%	-1%	0%	-29%	3%
COc1ccc2c(c1)CC/C(=C\Nc1ccc3c(c1)OCO3)C2=O	-70%	-27%	7.9µM*	10µM*	-8%
O=C1/C(=C/Nc2ccc3c(c2)OCO3)CCc2ccccc21	-162%	-30%	14µM*	0%	0%
CC1(C)C=C2C(=NN(c3ccccc3)C(N)=C2C#N)CO1	1%	-3%	1.6µM*	-11%	?
COc1ccc(CCn2c(O)cc3nn(-c4nc5ccccc5s4)c(=O)c-3c2C)cc1	?	0%	-10%	10µM*	2%
CCC(=Nc1ccc(N)cc1)C1=C(O)C(C(=O)OC)C(C)(C)CC1=O (stereo not given)	-39%	6%	1.1µM*	-44%	-13%
C[C@H]1COC2=C1C(=O)C(=O)c1c2ccc2c1CCCC2(C)C	-4%	-4%	?	?	1%
COc1cc(Cl)ccc1OCc1cc(C(=O)N2CCCC(OC)C2)no1 (stereo not given)	-12%	-3%	nt	108%	4%
CC(=O)c1ccc(NC(=O)CSc2nnc(-c3ccncc3)o2)cc1	nt	-8%	nt	-13%	?
O=C(Nc1nc2c(s1)CCc1ccccc1-2)c1cccs1	-3%	-5%	-10%	-39%	-5%
Clc1ccccc1-c1nnc2sc(-c3cccs3)nn12	-34%	22µM*	0%	-38%	-5%
Cc1csc(SCC(=O)Nc2cccc3nsnc23)n1	-24%	-4%	1%	0.22µM*	-1%
CN(CC(=O)Nc1ccc(N2CCOCC2)cc1)C(=O)C1CCCC1	nt	0%	7%	-26%[11.4 µM]	1%
Fc1ccccc1Nc1nc2c(s1)CCc1ccccc1-2	-5%	-15%	20µM*	-48%	7%
O=C(N/N=C/c1ccc(OCc2ccccc2)cc1)c1ccncc1	-1%	-1%	0%	-6%	-5%
CCCCNC(=O)c1ccccc1C(=O)NCCCC	2%	1%	2%	1.1µM*	0%
COC(=O)c1ccc(=O)c2nc3/c(=C/O)c(O)cc(=O)c3[nH]c12	1%	3.2µM*	-21%	-38%	?
SMILES	NS1 inh	SARS PLpro yeast	FBPA Giardia inh	AmpC no deterg	AmpC detergent
Cc1cccc(Cn2c(N(C)CCO)nc3c2c(=O)[nH]c(=O)n3C)c1	-5%	1%	1%	11µM*	?
Cc1coc2cc3oc(=O)c4c(c3cc12)CCC4	-3%	-5%	5%	-23%	-1%
Cc1cccc(NC(=O)CCCCCN2C(=O)c3ccccc3C2=O)n1	-2%	-1%	0%	7.1µM*	4%
CCCc1c(C)[nH]c2ccc(C(=O)O)cc2c1=S	10%	2%	?	-33%	40µM*
N#Cc1ccc2c(c1)C[C@]1(c3ccsc3)Oc3c(c(=O)oc4ccccc34)C2O1	19%	-4%[6.58 µM]	-1%[12.9 µM]	5µM*	-3%[22.9 µM]
COc1ccc2c3c(c(=O)oc2c1)C1O[C@](c2ccsc2)(Cc2cc(C#N)ccc21)O3	23%	8%[6.58 µM]	-4%[12.9 µM]	5µM*	?
Cc1ccc(-c2nc(CS(=O)(=O)CC(=O)N3CCc4ccccc4C3)c(C)o2)cc1	-82%	-9%	-11%	40µM*	?
O=C(NC(=S)Nc1cc(Cl)ccc1N1CCOCC1)c1ccccc1[N+](=O)[O-]	6%	4%	-20%	-13%	?
COc1ccc(NC(=S)Nc2ccc(N(C)C(C)=O)cc2)cc1	2%	0%	-1%	-18%[2.29 µM]	-7%
O=C(NS(=O)(=O)c1ccccc1)c1ccccc1	0%	1%	13%	-1%	1%
CN(Cc1ccccc1)c1nc2c(c(=O)[nH]c(=O)n2C)n1Cc1ccccc1	-4%	-4%	7%	99%	?
O=C(O)c1ccccc1N1C(=O)C2C3c4ccccc4C(Br)(c4ccccc43)C2C1=O (stereo not given)	11%	0%	7%	2%	0%
CN(C)CCCN1C(=O)CSC1c1ccccc1 (stereo not given)	2%	9%	-8%	1µM*	?
COc1ccc(CN2CCN(c3nc4ccccc4s3)CC2)cc1	0%	2%	0%	-3%	-4%
Cc1coc2c1C(=O)C(=O)c1c-2ccc2c(C)cccc12	-76%	-5%	1.3µM*	-59%	-1%
O=C(NC(=S)Nc1ccccc1C(=O)O)c1cncc(Br)c1	11%	1%	9%	-31%	?
COc1cc(C(=O)NCCC(=O)N2CCCCC2)cc(OC)c1OC	6%	3%	2%	-2%	3%
CC(C)(C)c1ccc(-c2nc(NC(=O)CSc3ncnc4sc5c(c34)CCCC5)ns2)cc1	nt	nt	nt	nt	28%
COCCn1c(Sc2nc(C)cs2)nc2c1c(=O)[nH]c(=O)n2C	3%	1%	-6%	0.16µM*	-1%
Cc1ccc2oc3c(c(=O)c2c1)C(c1cccc(O)c1)N(c1ccccn1)C3=O (stereo not given)	-121%	4%	1%	3.5µM*	-5%
Cc1cc2nc3c(=O)[nH]c(=O)[nH]c3nc2c([N+](=O)[O-])c1N	nt	-1%	5µM*	-18%	-4%
CCCCC(c1nnnn1CS(=O)(=O)c1ccc(C)cc1)N1CCN(c2ccccc2)CC1 (stereo not given)	7.1µM*	-14%	7%	-23%	0%
CC1CC(C)CN(CCCNC(=O)CN2C(=O)COc3ccc(S(=O)(=O)N4CCOCC4)cc32)C1 (stereo not given)	-7%	-3%	-4%	-20%	-10%
Cc1ccc(NC(=O)CCc2nnc3ccc(N4CCOCC4)nn23)cc1C	14%	3%	-1%	-1%	-7%
CCC(Sc1nnc2c3ccccc3n(C)c2n1)C(=O)Nc1nnc(C(C)C)s1 (stereo not given)	nt	nt	nt	nt	24%
